The target in experiment [1] is Cellular tumor antigen p53 (Homo sapiens) (UniProt P04637). Put plainly: TOX21_p53_BLA_p3_ratio: Tox21 HCT-116 p53 Agonism Beta-lactamase Assay, Ratio, Phase 3 (AID 2283596). In outline: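 Cells were seeded at 4000/well, rested 5 h at 37C, then dosed with DMSO compound solutions (217-fold dilution) for 16 h. CCF4-AM substrate was loaded for 2 h at room temperature, and the 460/530 nm emission ratio was fitted for gain of signal versus DMSO.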

A short description of experiment [2]: TOX21_p53_BLA_p4_viability: Viability Assessment in the Tox21 HCT-116 p53 Agonism Beta-lactamase Assay, Phase 4 (AID 2283597).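 Also: hits lower the luminescence signal meaning cytotoxicity.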 Put shortly: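 Readout: ATP luminescence (CellTiter-Glo), measured 30 min after reagent addition at RT. The reagent followed a 2 h CCF4-AM incubation, and the cells had been exposed to compound for 16 h at 37C.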
For experiment [3], the target named is Cellular tumor antigen p53 (Homo sapiens) (UniProt P04637). The experiment in a line: TOX21_p53_BLA_p5_ratio: Tox21 HCT-116 p53 Agonism Beta-lactamase Assay, Ratio, Phase 5 (AID 2283599). Put shortly:
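HCT-116 cells carrying a p53-inducible beta-lactamase reporter were seeded at 4000 cells/well and dosed after 5 h with compound in DMSO (217-fold dilution). After 16 h at 37C, CCF4-AM substrate was added for 2 h, and the 460/530 nm emission ratio was scored as gain-of-signal versus DMSO.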

The nature of experiment [4]: TOX21_p53_BLA_p5_viability: Viability Assessment in the Tox21 HCT-116 p53 Agonism Beta-lactamase Assay, Phase 5 (AID 2283600). Put shortly:
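Workflow: seed 4000 cells per well, wait 5 h, add compounds (DMSO, 217-fold dilution), incubate 16 h, load CCF4-AM 2 h, add CellTiter-Glo, read luminescence after 30 min.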

Experiment [5] concerns the target Cellular tumor antigen p53 (Homo sapiens) (UniProt P04637). The experiment in a line: TOX21_p53_BLA_p4_ratio: Tox21 HCT-116 p53 Agonism Beta-lactamase Assay, Ratio, Phase 4 (AID 2283601). In outline: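 HCT116 cells carrying an inducible beta-lactamase reporter were plated at 4000 cells/well, rested 5 h, then exposed to compounds in DMSO (217-fold dilution) for 16 h at 37C. CCF4-AM substrate was loaded 2 h at room temperature; 460/530 nm emission ratio scored gain-of-signal versus DMSO.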

A short description of experiment [6]: Tanguay_ZF_120hpf_MORT_legacy: (Legacy) Oregon State University Tanguay Lab 120 Hour Post-fertilization zebrafish Assay for Mortality (AID 2283633). In outline:
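5D WT zebrafish, chorion removed 4 hpf; 1 embryo/well from 6 hpf; static exposure to 120 hpf, 28C, dark, sealed. Final DMSO 0.64%. Readout: binary mortality, brightfield, 24 + 120 hpf; DMSO as negative control.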

A short description of experiment [7]: Tanguay_ZF_120hpf_YSE_legacy: (Legacy) Oregon State University Tanguay Lab 120 Hour Post-fertilization zebrafish Assay for Yolk Sac Edema (AID 2283634). Put shortly: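 Dechorionate (pronase, 4 hpf) → place one 6 hpf embryo per well → static compound exposure, sealed and foil-covered, 28C, to 120 hpf → record yolk sac edema as present or absent. Final DMSO 0.64%.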

The nature of experiment [8]: Tanguay_ZF_120hpf_AXIS_legacy: (Legacy) Oregon State University Tanguay Lab 120 Hour Post-fertilization zebrafish Assay for Body Axis Malformation (AID 2283635). In outline:
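Chorion is removed with pronase at 4 hpf, then single 6 hpf embryos are dosed (final DMSO 0.64%) and held statically at 28C in sealed, foil-covered plates. At 120 hpf body axis malformation is recorded as present or absent.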

Experiment [9] in a line: Tanguay_ZF_120hpf_EYE_legacy: (Legacy) Oregon State University Tanguay Lab 120 Hour Post-fertilization zebrafish Assay for Eye Malformation (AID 2283636).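 Also: binary presence or absence of eye malformation scored by brightfield in 120 hpf larvae.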 The protocol: Tanguay_ZF_120hpf_legacy is a whole embryo, multiplexed endpoint assay using zebrafish larvae exposed for 120 hours post fertilization on a 96-well plate.Tanguay_ZF_120hpf_EYE_legacy is one of one assay component(s) measured or calculated from the Tanguay_ZF_120hpf_legacy assay. It is designed to make measurements of zebrafish development as detected with brightfield microscopy of developing zebrafish embryos.Data from the assay component Tanguay_ZF_120hpf_EYE_legacy was analyzed into 1 assay endpoints. This assay endpoint, Tanguay_ZF_120hpf_EYE_legacy, was analyzed in the positive analysis fitting direction relative to DMSO as the negative control and baseline of activity. […]
Zebrafish husbandry: Tropical 5D wild-type adult zebrafish were housed in at an approximate density of 1000 per 100 gallon tank at the Sinnhuber Aquatic Research Laboratory, Oregon State University, Corvallis, OR. […] At 24 hpf, embryos were assessed for photomotor response using a custom photomotor response analysis tool (PRAT) and for developmental toxicity endpoints (MO24: mortality at 24 hpf, DP: developmental progression, SM: spontaneous movement, and NC: notochord distortion). At 120 hpf, locomotor activity was measured using Viewpoint Zebralab and assessed for 18 endpoints. […] If mortality occurred for an embryo (at either 24 or 120 hpf), the non-mortality endpoints were not measured.

Experiment [10] can be described thus: Tanguay_ZF_120hpf_SNOU_legacy: (Legacy) Oregon State University Tanguay Lab 120 Hour Post-fertilization zebrafish Assay for Snout Malformation (AID 2283637). In outline: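 Dechorionated zebrafish, individually housed from 6 hpf in covered, sealed wells at 28C with 0.64% DMSO vehicle, were examined at 120 hpf for snout malformation. Responses were binary and analysed positive-direction relative to DMSO.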

Molecules are shown by their SMILES. Several values for one entry are separate records, joined by “and”; a condition that tells them apart may be missing. Equal values may be shown once. Inconclusive results are not listed. More than one record can exist for a structure, and the calls need not agree. Activity calls are given as the source filed them. The calls were made as follows: active = hit-call score of the fitted dose curve at least 0.9, where 1 is the maximum; inconclusive = response in the unintended direction; inactive = score below 0.9.

Cellular tumor antigen p53 (Homo sapiens), sequence (P04637 whole entry, looked up): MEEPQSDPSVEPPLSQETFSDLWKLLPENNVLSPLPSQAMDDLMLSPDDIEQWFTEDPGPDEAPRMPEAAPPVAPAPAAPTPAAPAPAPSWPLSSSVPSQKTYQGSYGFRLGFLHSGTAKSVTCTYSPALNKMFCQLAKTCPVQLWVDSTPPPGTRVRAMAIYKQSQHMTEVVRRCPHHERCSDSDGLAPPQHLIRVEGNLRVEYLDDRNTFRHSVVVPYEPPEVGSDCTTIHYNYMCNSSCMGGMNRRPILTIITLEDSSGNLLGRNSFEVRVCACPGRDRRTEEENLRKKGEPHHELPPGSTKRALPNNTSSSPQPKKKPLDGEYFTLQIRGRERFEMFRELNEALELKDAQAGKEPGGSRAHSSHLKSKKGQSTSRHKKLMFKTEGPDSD

Regarding `C[Si](C)(C)N[Si](C)(C)C`, the outcome in experiment [1], in experiment [2], in [3], in [4] and in experiment [5] was inactive.
Regarding `c1ccc(Nc2cccc3ccccc23)cc1`, the outcome in experiment [1], in experiment [3], in [4] and in experiment [5] was inactive. Moreover, the AC50 in experiment [2] is 43.6 µM (active) and 82.6 µM (active); in [3], 82.2 µM (active); in experiment [5] it was 74.3 µM (active).
`CCCCCOC(=O)CCCCC`: the outcome in [1] was inactive.
As for `CC(C)(c1ccccc1)c1ccc(Nc2ccc(C(C)(C)c3ccccc3)cc2)cc1`, the result in experiment [1], in [2], in experiment [3], in [4] and in [5] was inactive.
On to `C=C[C@@]1(C)CC(=O)[C@]2(O)[C@@]3(C)[C@@H](O)CCC(C)(C)[C@@H]3[C@H](O)[C@H](OC(C)=O)[C@@]2(C)O1`, for which the outcome in experiment [1], in [2], in [3] and in [5] was inactive. Moreover, in [2], the AC50 was 27.1 µM (active).
Regarding `CCOC(=O)C1=NOC(c2ccccc2)(c2ccccc2)C1`, the outcome in experiment [1], in experiment [2], in experiment [3], in experiment [4] and in [5] was inactive.
`CC1OC(=O)C(C)OC1=O` (stereo not drawn): the outcome in experiment [1] was inactive.
In the case of `Oc1ccccc1Cc1ccccc1O`, the result in experiment [1], in experiment [2] and in experiment [5] was inactive.
In the case of `COc1cc(C)ccc1O`, the outcome in experiment [1], in experiment [2], in experiment [3], in [4] and in experiment [5] was inactive.
In the case of `C=C(C)OC(C)=O`, the outcome in [1], in [2], in experiment [3], in experiment [4] and in [5] was inactive.
As for `CCCCCCO`, the outcome in experiment [1], in experiment [2] and in experiment [4] was inactive.
`C=CCCCCCCCCO`: the outcome in experiment [1], in experiment [2], in experiment [3], in [4] and in [5] was inactive.
With `CCCCNC(=S)NCCCC`, the result in experiment [1], in [2], in experiment [4] and in experiment [5] was inactive.
Consider `C=CC(C)(CCC=C(C)C)OC(=O)C=Cc1ccccc1` (stereo not drawn), for which the outcome in experiment [1], in [2] and in [4] was inactive.
Consider `CCCCNS(=O)(=O)c1ccc(C)cc1`, for which the result in experiment [1], in [2], in experiment [3] and in experiment [5] was inactive.
On to `O=C(Cl)c1ccc(C(=O)Cl)cc1`, for which the result in [1], in [2], in experiment [3] and in experiment [5] was inactive.
For the compound `C=CC(=O)OCCCCCCCC(C)C`, the outcome in experiment [1], in experiment [2], in [4] and in [5] was inactive.
As to `O=C(Oc1ccccc1)c1ccccc1C(=O)Oc1ccccc1`, the outcome in experiment [1], in experiment [2], in experiment [3] and in experiment [5] was inactive.
As for `CCCCCCCCCCCCCCCCCCOS(=O)(=O)O`, the AC50 in experiment [1] was 86.5 µM (active). Besides, the result in experiment [2], in experiment [3] and in [5] was inactive.
As for `CCC[Si](OC)(OC)OC`, the result in experiment [1], in experiment [2], in experiment [3] and in experiment [5] was inactive.
As for `O=C(OCc1ccccc1)c1ccc(O)cc1`, the outcome in experiment [1], in [2], in [3] and in [5] was inactive.
As for `CC(=O)OC1CCCCC1C(C)(C)C` (stereo not drawn), the outcome in experiment [1], in experiment [2], in [3], in [4] and in experiment [5] was inactive.
Take `CC(C)c1ccc(O)c(C(C)C)c1`: the outcome in [1], in experiment [3] and in experiment [4] was inactive. Besides, the figures for the AC50 in [2] and in experiment [5] were 44.7 µM (active) and 81 µM (active), respectively.
Take `CC1CCC(C(C)(C)S)C(=O)C1` (stereo not drawn): the outcome in experiment [1], in experiment [2], in experiment [3] and in [5] was inactive.
On to `O=C(O)C1CCC(C(=O)O)CC1` (stereo not drawn), for which the result in experiment [1] and in experiment [3] was inactive. In addition, the figures for the AC50 in [2] and in [5] were 82.4 µM (active) and 85.8 µM (active), respectively.
Regarding `C=CC(=O)OCCCCCCOC(=O)C=C`, the concentration at half-maximal activity (AC50) in [1] is 54.4 µM (active) and 63.2 µM (active); in [3], 42.4 µM (active) and 63.2 µM (active). Besides, the call in experiment [2], in [4] and in experiment [5] was inactive.
Turning to `O=C(O)c1ccc2c(c1)C(=O)OC2=O`, the result in experiment [1], in experiment [2], in experiment [4] and in [5] was inactive.
On to `O=S(=O)(O)c1ccc(N=Nc2c(O)ccc3ccccc23)cc1`, for which the outcome in experiment [1], in [3], in [4] and in experiment [5] was inactive. In addition, the AC50 in [2] was 44 µM (active).
Turning to `CC1(C)CCC[C@]2(C)[C@H]3CC(=O)O[C@]3(C)CC[C@@H]12`, the result in experiment [1], in [2], in experiment [3], in experiment [4] and in experiment [5] was inactive.
On to `CCCCCCCC(=O)OCC(COC(=O)CCCCCCC)OC(=O)CCCCCCC`, for which the outcome in [1], in [2], in experiment [3], in [4] and in experiment [5] was inactive.
Turning to `C=C(C)C(=O)OCCCCCCCCCCCC`, the result in experiment [1], in experiment [2], in experiment [3], in experiment [4] and in [5] was inactive.
Turning to `O=C(O[C@@H]1Cc2c(O)cc(O)cc2O[C@@H]1c1cc(O)c(O)c(O)c1)c1cc(O)c(O)c(O)c1`, the result in experiment [1], in [2], in [3], in [4] and in experiment [5] was inactive.
As for `Oc1ccc(/C=C/c2cc(O)cc(O)c2)cc1`, the outcome in [1], in experiment [2], in experiment [3], in experiment [4] and in experiment [5] was inactive.
With `C=C(C)C(=O)OCC(O)COc1ccc(C(C)(C)c2ccc(OCC(O)COC(=O)C(=C)C)cc2)cc1` (stereo not drawn), the AC50 in experiment [1] is 86.7 µM (active); in [2], 46.1 µM (active). The result in [3] and in experiment [5] was inactive.
Consider `CCCCCCCCCCCCCC(=O)OC(C)C`, for which the result in [1], in experiment [2], in experiment [3], in experiment [4] and in [5] was inactive.
`CC=C(C)C=CC=C(C)C`: the outcome in [1], in [2], in experiment [3] and in experiment [5] was inactive.
`CN(C)Cc1cc(CN(C)C)c(O)c(CN(C)C)c1`: the result in experiment [1], in [2], in experiment [3], in experiment [4] and in experiment [5] was inactive.
As for `C=C1C[C@H]2[C@@H]3C=C(C)C4=CC(=O)CC[C@]4(C)[C@H]3CC[C@]2(C)[C@@]1(OC(C)=O)C(C)=O`, the result in [1], in experiment [2], in experiment [3], in experiment [4] and in [5] was inactive.
For the compound `C1CNCCN1`, the outcome in experiment [1], in experiment [2], in experiment [3], in experiment [4], in experiment [5] and in experiment [6] was inactive. Also, the call in experiment [7], in [8], in [9] and in [10] was inactive.
Turning to `C=C(C)[C@@H]1CC=C(C)CC1`, the outcome in experiment [1], in experiment [2], in experiment [3] and in [5] was inactive.
Turning to `CCCCNS(=O)(=O)c1ccccc1`, the result in experiment [1], in [2], in [3] and in [5] was inactive.

(Values after PubChem BioAssay (EPA / NIEHS).)
